Here are results for 7 molecules from ChEMBL document CHEMBL1961873, “Compounds: GSK PKIS; Assays: Nanosyn kinase panel” (2012).

The target of assay [1] is Serine/threonine-protein kinase pim-2 (Homo sapiens) (UniProt Q9P1W9). To be noted: at 1 µM.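 Note: each value is a mean of the inhibition measurements against the kinase.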
In assay [2] the target is Serine/threonine-protein kinase pim-3 (Homo sapiens) (UniProt Q86V86). The settings on record: at 0.1 µM.
For assay [3] the target is unchanged. The settings on record: at 1 µM.
The target of assay [4] is T1, MAP kinase-activated protein kinase 5 (Homo sapiens) (UniProt Q8IW41).
T1 sequence (whole entry): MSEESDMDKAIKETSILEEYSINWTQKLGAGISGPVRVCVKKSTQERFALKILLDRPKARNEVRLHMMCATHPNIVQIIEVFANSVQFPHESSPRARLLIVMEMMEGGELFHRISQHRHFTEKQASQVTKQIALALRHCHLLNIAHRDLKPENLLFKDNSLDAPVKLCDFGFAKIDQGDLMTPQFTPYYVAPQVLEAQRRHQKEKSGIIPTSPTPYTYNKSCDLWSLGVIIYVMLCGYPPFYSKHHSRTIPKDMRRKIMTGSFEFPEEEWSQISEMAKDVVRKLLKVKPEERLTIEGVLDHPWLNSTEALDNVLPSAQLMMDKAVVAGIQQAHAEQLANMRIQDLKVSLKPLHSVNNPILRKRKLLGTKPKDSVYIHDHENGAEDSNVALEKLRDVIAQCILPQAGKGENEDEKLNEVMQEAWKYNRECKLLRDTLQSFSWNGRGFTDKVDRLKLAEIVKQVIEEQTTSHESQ
The settings on record: at 0.1 µM.

The target of assay [5] is T1, MAP kinase-activated protein kinase 5 (Homo sapiens). The settings on record: at 1 µM.
The target of assay [6] is Serine/threonine-protein kinase SIK1 (Homo sapiens) (UniProt P57059). To be noted: at 0.1 µM.
Assay [7] has the same target. To be noted: at 1 µM.
The target of assay [8] is Serine/threonine-protein kinase SIK2 (Homo sapiens) (UniProt Q9H0K1). To be noted: at 0.1 µM.
The target is the same in assay [9]. To be noted: at 1 µM.
In assay [10] the target is T2, Serine/threonine-protein kinase TBK1 (Homo sapiens) (UniProt Q9UHD2).
T2 sequence (whole entry): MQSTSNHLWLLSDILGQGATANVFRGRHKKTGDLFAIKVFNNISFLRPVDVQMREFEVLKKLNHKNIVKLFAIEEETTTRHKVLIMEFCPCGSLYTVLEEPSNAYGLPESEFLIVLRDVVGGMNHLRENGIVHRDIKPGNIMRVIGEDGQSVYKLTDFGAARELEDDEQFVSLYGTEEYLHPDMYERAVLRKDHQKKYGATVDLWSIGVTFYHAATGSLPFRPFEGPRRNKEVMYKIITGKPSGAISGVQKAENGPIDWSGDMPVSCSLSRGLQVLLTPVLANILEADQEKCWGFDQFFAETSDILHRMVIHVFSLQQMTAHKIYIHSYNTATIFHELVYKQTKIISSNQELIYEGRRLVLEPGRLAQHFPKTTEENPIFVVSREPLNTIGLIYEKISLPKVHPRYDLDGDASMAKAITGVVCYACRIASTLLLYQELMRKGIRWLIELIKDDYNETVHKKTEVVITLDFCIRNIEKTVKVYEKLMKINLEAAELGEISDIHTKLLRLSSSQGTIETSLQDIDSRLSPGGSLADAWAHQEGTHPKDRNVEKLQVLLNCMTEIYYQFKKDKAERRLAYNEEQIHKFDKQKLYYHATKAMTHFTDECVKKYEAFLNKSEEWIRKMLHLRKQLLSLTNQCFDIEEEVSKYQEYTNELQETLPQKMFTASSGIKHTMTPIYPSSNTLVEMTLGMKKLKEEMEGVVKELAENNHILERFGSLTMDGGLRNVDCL
To be noted: at 0.1 µM.

The target of assay [11] is T2, Serine/threonine-protein kinase TBK1 (Homo sapiens). The settings on record: at 1 µM.
Assay [12] concerns the target T3, Testis-specific serine/threonine-protein kinase 1 (Homo sapiens) (UniProt Q9BXA7).
T3 sequence (whole entry): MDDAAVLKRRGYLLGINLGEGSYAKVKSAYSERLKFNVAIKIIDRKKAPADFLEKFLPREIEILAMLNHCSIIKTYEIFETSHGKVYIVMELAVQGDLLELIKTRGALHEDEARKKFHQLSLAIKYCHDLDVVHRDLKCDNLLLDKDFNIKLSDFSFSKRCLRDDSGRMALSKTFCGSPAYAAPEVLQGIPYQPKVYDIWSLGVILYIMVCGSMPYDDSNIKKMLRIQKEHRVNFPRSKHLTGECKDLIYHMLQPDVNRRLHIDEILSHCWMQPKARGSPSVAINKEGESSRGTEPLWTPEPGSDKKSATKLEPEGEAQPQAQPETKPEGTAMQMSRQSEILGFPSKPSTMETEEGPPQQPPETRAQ
To be noted: at 0.1 µM.

The target of assay [13] is T3, Testis-specific serine/threonine-protein kinase 1 (Homo sapiens). The settings on record: at 1 µM.
Assay [14] has as its target T4, Testis-specific serine/threonine-protein kinase 2 (Homo sapiens) (UniProt Q96PF2).
T4 sequence (whole entry): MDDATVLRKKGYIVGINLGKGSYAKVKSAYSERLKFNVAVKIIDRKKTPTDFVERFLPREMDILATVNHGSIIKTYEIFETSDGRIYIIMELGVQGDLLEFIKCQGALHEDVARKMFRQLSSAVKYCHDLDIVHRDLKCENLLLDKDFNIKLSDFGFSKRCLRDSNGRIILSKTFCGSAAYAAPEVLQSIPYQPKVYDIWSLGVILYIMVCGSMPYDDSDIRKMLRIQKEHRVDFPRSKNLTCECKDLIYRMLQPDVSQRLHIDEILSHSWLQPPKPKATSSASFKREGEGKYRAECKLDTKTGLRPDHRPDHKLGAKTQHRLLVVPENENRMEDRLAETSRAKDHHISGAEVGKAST
To be noted: at 0.1 µM.

Assay [15] has as its target T4, Testis-specific serine/threonine-protein kinase 2 (Homo sapiens). The settings on record: at 1 µM.
Assay [16] concerns the target Casein kinase I isoform alpha (Homo sapiens) (UniProt P48729). To be noted: at 0.1 µM.
Assay [17] shares this target. The settings on record: at 1 µM.
The target of assay [18] is Casein kinase I isoform gamma-1 (Homo sapiens) (UniProt Q9HCP0). To be noted: at 0.1 µM.
For assay [19] the target is unchanged. To be noted: at 1 µM.
For assay [20], the target named is Casein kinase I isoform gamma-2 (Homo sapiens) (UniProt P78368). To be noted: at 0.1 µM.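 Note: values are mean inhibition figures reported as part of the GSK PKIS dataset.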
Casein kinase I isoform gamma-2 (Homo sapiens), sequence (P78368 whole entry, looked up, canonical isoform): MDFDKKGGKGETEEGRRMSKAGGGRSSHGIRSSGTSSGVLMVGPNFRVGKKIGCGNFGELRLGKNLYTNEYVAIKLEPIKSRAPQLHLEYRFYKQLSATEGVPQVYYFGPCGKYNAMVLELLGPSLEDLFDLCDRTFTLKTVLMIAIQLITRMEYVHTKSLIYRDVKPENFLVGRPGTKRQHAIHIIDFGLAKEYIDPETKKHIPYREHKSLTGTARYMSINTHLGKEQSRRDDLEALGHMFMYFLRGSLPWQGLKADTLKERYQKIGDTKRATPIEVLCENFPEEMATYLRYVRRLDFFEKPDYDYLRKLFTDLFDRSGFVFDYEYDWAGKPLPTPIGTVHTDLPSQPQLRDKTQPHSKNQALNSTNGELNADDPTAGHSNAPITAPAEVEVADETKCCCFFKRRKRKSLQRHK

Serine/threonine-protein kinase SIK1 (Homo sapiens), sequence (P57059 whole entry): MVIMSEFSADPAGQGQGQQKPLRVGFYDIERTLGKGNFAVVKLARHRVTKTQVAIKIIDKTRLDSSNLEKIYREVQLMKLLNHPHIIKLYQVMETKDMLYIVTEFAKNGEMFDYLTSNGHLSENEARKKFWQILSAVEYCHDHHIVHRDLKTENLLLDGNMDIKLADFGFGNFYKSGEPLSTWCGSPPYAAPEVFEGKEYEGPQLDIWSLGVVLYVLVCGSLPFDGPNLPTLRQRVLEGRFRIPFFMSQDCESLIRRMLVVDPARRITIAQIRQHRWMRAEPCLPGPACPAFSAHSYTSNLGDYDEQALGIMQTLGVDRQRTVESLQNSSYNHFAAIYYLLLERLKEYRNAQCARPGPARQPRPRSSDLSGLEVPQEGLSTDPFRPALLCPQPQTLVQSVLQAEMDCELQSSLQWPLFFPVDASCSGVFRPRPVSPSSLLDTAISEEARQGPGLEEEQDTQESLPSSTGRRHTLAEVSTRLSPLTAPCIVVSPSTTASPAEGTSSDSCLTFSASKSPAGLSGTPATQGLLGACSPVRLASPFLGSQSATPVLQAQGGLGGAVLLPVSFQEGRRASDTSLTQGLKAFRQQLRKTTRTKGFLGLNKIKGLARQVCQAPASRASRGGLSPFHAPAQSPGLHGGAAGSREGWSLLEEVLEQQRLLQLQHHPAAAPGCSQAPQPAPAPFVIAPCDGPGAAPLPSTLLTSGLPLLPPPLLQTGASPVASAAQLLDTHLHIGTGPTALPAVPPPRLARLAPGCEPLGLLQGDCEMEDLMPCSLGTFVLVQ
Serine/threonine-protein kinase SIK2 (Homo sapiens), sequence (Q9H0K1 whole entry, looked up): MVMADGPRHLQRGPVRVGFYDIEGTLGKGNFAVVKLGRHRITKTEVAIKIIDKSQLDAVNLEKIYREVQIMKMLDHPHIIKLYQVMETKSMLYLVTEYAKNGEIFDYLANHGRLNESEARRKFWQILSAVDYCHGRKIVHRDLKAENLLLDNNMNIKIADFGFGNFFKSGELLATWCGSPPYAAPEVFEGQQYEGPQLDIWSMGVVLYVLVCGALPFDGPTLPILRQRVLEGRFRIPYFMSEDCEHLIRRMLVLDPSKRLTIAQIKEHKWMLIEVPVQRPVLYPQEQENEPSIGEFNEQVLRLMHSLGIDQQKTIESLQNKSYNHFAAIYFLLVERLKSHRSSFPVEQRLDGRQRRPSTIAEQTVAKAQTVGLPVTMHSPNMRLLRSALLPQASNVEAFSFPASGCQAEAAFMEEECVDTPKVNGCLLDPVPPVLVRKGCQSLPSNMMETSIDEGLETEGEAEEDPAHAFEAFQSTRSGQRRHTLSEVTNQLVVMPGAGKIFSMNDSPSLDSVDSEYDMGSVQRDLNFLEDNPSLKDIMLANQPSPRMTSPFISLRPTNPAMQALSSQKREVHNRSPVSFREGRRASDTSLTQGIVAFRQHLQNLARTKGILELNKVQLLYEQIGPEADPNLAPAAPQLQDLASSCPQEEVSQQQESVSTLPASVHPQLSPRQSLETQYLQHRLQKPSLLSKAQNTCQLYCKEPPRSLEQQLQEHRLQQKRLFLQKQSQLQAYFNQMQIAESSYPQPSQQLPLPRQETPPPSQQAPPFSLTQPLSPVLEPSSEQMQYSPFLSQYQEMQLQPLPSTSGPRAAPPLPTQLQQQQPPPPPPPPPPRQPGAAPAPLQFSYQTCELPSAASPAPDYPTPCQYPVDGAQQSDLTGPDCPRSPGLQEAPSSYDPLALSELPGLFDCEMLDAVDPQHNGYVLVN
Casein kinase I isoform alpha (Homo sapiens), sequence (P48729 2-337 limits assumed): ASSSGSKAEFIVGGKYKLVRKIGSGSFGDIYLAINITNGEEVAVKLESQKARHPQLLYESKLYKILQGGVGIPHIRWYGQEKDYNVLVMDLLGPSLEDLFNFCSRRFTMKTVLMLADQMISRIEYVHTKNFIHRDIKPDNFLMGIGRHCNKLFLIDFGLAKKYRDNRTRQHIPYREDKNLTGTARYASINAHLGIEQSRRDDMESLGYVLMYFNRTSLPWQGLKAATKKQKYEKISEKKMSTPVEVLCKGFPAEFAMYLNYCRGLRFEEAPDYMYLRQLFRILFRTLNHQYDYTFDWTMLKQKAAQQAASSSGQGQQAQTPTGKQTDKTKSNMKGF
Serine/threonine-protein kinase pim-2 (Homo sapiens), sequence (Q9P1W9 whole entry, looked up): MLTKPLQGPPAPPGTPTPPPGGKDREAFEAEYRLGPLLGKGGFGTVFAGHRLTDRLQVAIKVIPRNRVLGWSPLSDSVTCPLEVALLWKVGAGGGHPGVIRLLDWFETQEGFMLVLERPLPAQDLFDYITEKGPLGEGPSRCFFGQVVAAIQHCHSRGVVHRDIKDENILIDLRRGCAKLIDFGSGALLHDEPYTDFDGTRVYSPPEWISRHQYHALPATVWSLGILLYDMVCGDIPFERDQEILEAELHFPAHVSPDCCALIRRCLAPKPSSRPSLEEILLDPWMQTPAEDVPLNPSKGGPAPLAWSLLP
Casein kinase I isoform gamma-1 (Homo sapiens), sequence (Q9HCP0 whole entry, looked up, canonical isoform): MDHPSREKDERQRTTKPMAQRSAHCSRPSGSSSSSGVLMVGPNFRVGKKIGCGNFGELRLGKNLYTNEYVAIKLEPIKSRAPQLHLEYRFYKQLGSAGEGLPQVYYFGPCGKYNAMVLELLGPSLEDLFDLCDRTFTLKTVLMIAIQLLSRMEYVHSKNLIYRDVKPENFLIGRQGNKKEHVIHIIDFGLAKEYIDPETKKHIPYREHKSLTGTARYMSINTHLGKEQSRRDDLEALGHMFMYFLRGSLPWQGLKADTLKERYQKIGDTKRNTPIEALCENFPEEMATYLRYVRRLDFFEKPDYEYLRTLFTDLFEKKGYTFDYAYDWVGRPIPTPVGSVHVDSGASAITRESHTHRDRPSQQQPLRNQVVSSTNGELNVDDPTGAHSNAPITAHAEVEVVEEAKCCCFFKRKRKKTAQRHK

`C[C@@H](Oc1cc(-n2cnc3ccc(OCC4CCN(C)CC4)cc32)sc1C(N)=O)c1ccccc1Cl`: the inhibition in [1] was determined as 2.74%; in assay [2], 11.4%; in assay [3] it was 52.7%; in [4] it was 1.77%; in assay [5], 2.11%; in assay [6], 11.5%. Besides, the inhibition in [7] came out at 42%; in [8], 7.32%; in assay [9], 22%; in assay [10], 4.93%; in assay [11], 6.08%; in assay [12], 6.84%. In addition, the inhibition was determined as 13.6% in assay [13]; 3.55% in assay [14]; 3.8% in assay [15]; 5.44% in [16]; 6.37% in [17]; 5.29% in assay [18]. Besides, the inhibition is 8.54% in assay [19] and 5.69% in assay [20].

As to `CN(C)CCOc1ccc(-c2cc(-c3ccc4c(c3)CCC4=NO)c(-c3ccncc3)o2)cc1`, the inhibition is 0.08% in [1]; 1.08% in assay [2]; 0.13% in assay [3]; -0.29% in assay [4]; -0.04% in [5]; 0.11% in assay [6]. Also, the inhibition in [7] is 6.09%; in [8], -4.64%; in assay [9] it was -1.24%; in assay [10], -2.4%; in assay [11] it was -0.95%; in [12], -0.74%. The inhibition is 0.17% in assay [13]; 0.18% in assay [14]; 1.16% in assay [15]; -1.99% in [16]; -1.5% in assay [17]; -1.03% in [18]. For the same molecule, the inhibition in assay [19] was -0.13%; in assay [20], -0.84%.

On to `NCc1ccc(-n2c(-c3nonc3N)nc3cnccc32)cc1`, for which the inhibition in assay [1] was 45.2%; in assay [2], 16.4%; in assay [3], 68.5%; in assay [4] it was 1.5%; in assay [5] it was 1.55%; in [6], 5.74%. Also, the inhibition in [7] amounted to 11.6%; in assay [8], 5.87%; in assay [9], 15.8%; in assay [10], 4.35%; in [11], 11.6%; in assay [12], 9.68%. The inhibition in assay [13] came to 32.2%; in [14] it was 3.06%; in assay [15], 3.08%; in assay [16], 3.56%; in assay [17], 9.76%; in [18], 5.74%. Further, the inhibition in [19] was found to be 8.48%; in assay [20], 3.49%.

`COc1cc2ncn(-c3cc(OCc4cccs4)c(C(N)=O)s3)c2cc1OC`: the inhibition in assay [1] is -1.58%; in [2], 3.33%; in assay [3] it was 8.26%; in [4] it was 2.5%; in assay [5], 5.17%; in assay [6], 4.36%. Further, the inhibition in assay [7] was determined as 23.7%; in assay [8] it was 6.37%; in assay [9], 24.9%; in assay [10] it was 3.06%; in assay [11] it was 16.7%; in [12], 4.25%. In addition, the inhibition in assay [13] was 8.81%; in assay [14] it was 2.91%; in assay [15], 7.11%; in [16] it was 2%; in [17], 3.36%; in assay [18] it was -0.26%. The inhibition in assay [19] is -1.01%; in [20] it was -1.54%.

Turning to `COc1cc(N2CCN(C(C)C)CC2)ccc1Nc1nc(Nc2ccc(F)cc2C(=O)NC[C@@H](O)CO)c2cc[nH]c2n1`, the inhibition in [1] was -3.2%; in [2] it was 1.39%; in [3], 5.28%; in [4], 2.43%; in assay [5] it was 4.77%; in assay [6], 1.88%. Moreover, the inhibition in assay [7] came to 9.27%; in assay [8], 4.52%; in assay [9] it was 9.21%; in assay [10], 1.74%; in [11] it was 4.23%; in [12], 45.9%. For the same molecule, the inhibition in assay [13] came to 84.9%; in [14], 15.7%; in assay [15], 53.7%; in assay [16], 4.46%; in [17] it was 12.9%; in assay [18], 2.26%. The inhibition in assay [19] worked out at 17.9%; in [20] it was 2.13%.

Consider `COc1ccc(-c2ccc3c(NC(=O)C4CC4)n[nH]c3n2)cc1`, for which the inhibition is 0.38% in [1]; 0.42% in [2]; 0.61% in assay [3]; 1.05% in [4]; 2.54% in assay [5]; -0.67% in [6]. Moreover, the inhibition is 4.73% in assay [7]; 2.86% in assay [8]; 6.15% in assay [9]; 2.33% in assay [10]; 0.62% in assay [11]; 2.89% in [12]. For the same molecule, the inhibition amounted to 4.85% in assay [13]; 0.65% in assay [14]; 4.63% in assay [15]; 6.34% in [16]; 0.42% in assay [17]; 1.84% in assay [18]. The inhibition in [19] came out at 2.17%; in assay [20], 1.99%.

`CCc1cccc(CC)c1/C=C/c1cncc(C(=O)NC)c1`: the inhibition in assay [1] was -0.07%; in [2], -0.9%; in [3], -2.15%; in assay [4], 0.86%; in [5] it was -0.1%; in assay [6], 0.91%. Also, the inhibition in assay [7] was 6.26%; in [8], 1.69%; in [9] it was -1.33%; in assay [10], 0.14%; in assay [11], 1.52%; in [12] it was 1.47%. Further, the inhibition was 0.1% in assay [13]; 1.86% in assay [14]; -3.19% in [15]; 2.53% in assay [16]; 6.21% in assay [17]; 2.66% in assay [18]. In addition, the inhibition came out at 5.44% in [19] and 1.49% in assay [20].
